± gives the standard deviation. In all, about 8,200 sequences were measured (“pre-steady-state target cleavage rate”: median about 0.024, highest 2% from about 1.3 on). Shown is part of a subset that was picked to be rich in the highest values.
System: MIWI (PIWIL1) piRISC loaded with L1MC piRNA (30 nt)
Assay: pre-steady-state target cleavage rate (min^-1); MIWI and MILI are mouse PIWI proteins and EfPiwi is from a freshwater sponge; tags in brackets are library labels; higher = faster piRNA-guided slicing of the target
Settings: guide: L1MC piRNA 5'p-UAACUAAAUACUAUGCAAGCUGUAGGUCCU
Method in brief: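 Cleave-'n-Seq: a transcribed, DNA-blocked target RNA library (0.1 nM) was mixed with 1 nM active affinity-purified piRISC carrying one synthetic guide, with or without 500 nM GTSF1 partner protein, in HEPES–potassium acetate buffer at 33 °C for 0–8 or 0–960 min. Uncleaved targets were sequenced and normalised to depth and to weakly complementary targets. Three trials were pooled, and k3 was capped at 0.0001 min^-1. The pre-steady-state cleavage rate came from a burst-and-steady-state fit.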

[1] = auxiliary factor: 500 nM mouse GTSF1
[2] = auxiliary factor: none (no GTSF1)

Sequence | pre-steady-state target cleavage rate [1] | pre-steady-state target cleavage rate [2]
UGGUACCUACAGCUUGCAUAGUAUUUAGUUA | 0.945 ± 0.17 | 0.117 ± 0.034
UCCUGGAUCAGCCUGCAUAGUAUUUAGUUA | 1.02 ± 0.045 | 0.0431 ± 0.008
UGGACCGACAGCUUGCAUAGUAUUUAGUUA | 1.45 ± 0.076 | 0.0713 ± 0.013
UCCUGGAACAGCUUGCAUAGUAUUUAGUUA [g2:g23:cont:t1A] | 1.18 ± 0.034 | 0.0833 ± 0.014
UCCUCCUACAGCUUGGCAUAGUAUUUAGUUA | 0.831 ± 0.11 | 0.0114 ± 0.0021
AGGACCUACAGCUAGCAUAGUAUUUAGAAA | 0.571 ± 0.066 | 0.00411 ± 0.0025
UCCACCUACAGCUUGCAUAGUAAAUAGUUA | 0.426 ± 0.039 | 0.00722 ± 0.0018
UCGACCUUCAGCUUCCAUAGUAUUUAGUUA | 0.0473 ± 0.011 | 0.00293 ± 0.0014
UGGAGCUACAGCUUGGAUAGUAUUUAGUUA | 1.11 ± 0.083 | 0.0533 ± 0.0083
UCCUGGUUCAGCUUGCAUAGUUUUUAGUUA | 0.242 ± 0.031 | 0.0386 ± 0.0094
UCCACCUACAGCUCUGCAUAGUAUUUAGUUA | 0.862 ± 0.063 | 0.0214 ± 0.0048
UCCUGGUAGACCUUGCAUAGUAUUUAGUUA | 0.46 ± 0.042 | 0.00968 ± 0.0029
UCCUGGUACUCGUUGCAUAGUAUUUAGUAA | 0.0165 ± 0.0088 | 
UCCUGGAACAGCUGGCAUAGUAUUUAGUUA | 0.759 ± 0.038 | 0.0271 ± 0.0057
UCCUGGAACAGCUUGCUUAGUAAUUAGUUA | 0.485 ± 0.041 | 0.0141 ± 0.0051
UCCUGGAACAGCUUCCAUAGUAUUAAGUUA | 0.0095 ± 0.0047 | 
UCCUCCUACAGCUUGCAUAGCUAUUUAGUUA | 0.0221 ± 0.01 | 
UCCUGGAUGUGCUUGACAUAGUAUUUAGUUA | 0.0551 ± 0.0082 | 
AGGACCUACAGCUUGCAUAGUAUUUAGUUA [g2:g30:cont:t1A] | 1.35 ± 0.057 | 0.0941 ± 0.015
UCGACCCUACAGCUUGCAUAGUAUUUAGUUA | 1.33 ± 0.061 | 0.0734 ± 0.012

Sequence | pre-steady-state target cleavage rate [1] | pre-steady-state target cleavage rate [2]
UCCUGGUACAGCUUGCAUAGUGAUUUAGUUA | 0.0476 ± 0.011 | 0.00639 ± 0.0029
UGGACCUACAGCUUGCAUAGAAUUUUCAAA | 0.239 ± 0.048 | 
UCGACCUACAGCUUGCAUAGUAUUUAGUUG [g2:g28:cont:t1G] | 0.569 ± 0.04 | 0.0703 ± 0.013
UCCACCUACAGCUUGCAUAGUAUUUCAGUUA | 0.691 ± 0.081 | 0.0139 ± 0.0037
UGGACCUACAGCUUGCAUAGUAUUAAGUAA | 0.335 ± 0.037 | 0.0164 ± 0.0052
UCGACCUACAGCUUGCAUAGUAUUGAGUUA | 0.499 ± 0.042 | 0.0477 ± 0.0089
UCCUGGAUGUGCUUGCAAAGUAUUUUGUUA | 0.0495 ± 0.008 | 0.0109 ± 0.0032
UCGAGCUACAGCUUGCAUAGUAUUUAGUAA | 1.08 ± 0.082 | 0.0348 ± 0.0066
UCGACCUACAGCUUGCAUAGUAUUUAGUUC [g2:g28:cont:t1C] | 1.22 ± 0.045 | 0.0714 ± 0.013
UCCUGGAAGAGCUUGCUUAGUAUUUAGUUA | 0.761 ± 0.051 | 0.0227 ± 0.0089
UCGACCUAUAGCUUGCAUAGUAUUUAGUUA | 1.04 ± 0.055 | 0.0703 ± 0.014
UCGACCUACAGCUUAGCAUAGUAUUUAGUUA | 1.59 ± 0.058 | 0.0251 ± 0.0054
UGGACCUACAGCUCGCAUAGUAUUUAGUUA | 1.54 ± 0.096 | 0.0604 ± 0.0083
UCCUGGAUGUCCUUGCAUAGUAGUUAGUUA | 0.00603 ± 0.0046 | 0.00268 ± 0.0023
UCCACGAACAGCUUGCAUAGUAUUUAGAAA | 0.328 ± 0.039 | 0.00702 ± 0.0022
UCCACCUAGUCCUUGCAUAGUAUUUAGUAA | 0.142 ± 0.021 | 0.00921 ± 0.0015
AGCUCCUACAGCUUGCAUAGUAUUUAGUAA | 1.01 ± 0.069 | 0.0506 ± 0.011
UCCACCAAGAGCUUGCAUAGUAUUUAGUUA | 0.884 ± 0.095 | 0.0363 ± 0.0078
UGGUCCUACAGCUUGCAAAGUAUUUAGUUA | 1.13 ± 0.04 | 0.0413 ± 0.0067
UCCUCGAACAGCUUGCAUAGUAUUUAGUUA | 1.39 ± 0.039 | 0.0825 ± 0.015

Sequence | pre-steady-state target cleavage rate [1] | pre-steady-state target cleavage rate [2]
UGCACCUACAGCUUGCAUAGUAUUUAGUUA | 1.22 ± 0.11 | 0.0865 ± 0.017
UCCUGGAUGUCGAACGAUAGUAUUUAGUUUA | < 0.0001 | 
UCCUGCUCACAGCUUGCAUAGUAUUUAGUUA | 1.37 ± 0.076 | 0.0748 ± 0.014
ACGGACCUACAGCUUGCAUAGUAUUUAGUUA | 1.24 ± 0.072 | 0.0796 ± 0.016
UCCUGGAUGUCCUUGCUUAGUAUUUAGUAA | 0.00726 ± 0.004 | 
ACGACCUACUGCUUGCAUAGUAUUUAGUUA | 1.51 ± 0.054 | 0.0792 ± 0.013
UCCUGGAUGACGCUUGCAUAGUAUUUAGUUA | 0.911 ± 0.059 | 0.0648 ± 0.0085
UCGACCUACAGCUUGCAUUAGUAUUUAGUUA | 0.264 ± 0.082 | 
UCCUGGAACAGCUUGCAAUGUAUUUAGUUA | 0.265 ± 0.02 | 0.00723 ± 0.0039
AGGACCUACAGCUUCAUAGUAUUUAGUUA | 1.11 ± 0.053 | 0.0309 ± 0.0073
UCGACAUACAGCUUGCAUAGUAUUUAGUUA | 1.38 ± 0.043 | 0.071 ± 0.012
UGGACCUCCAGCUUGCAUAGUAUUUAGUUA | 1.39 ± 0.054 | 0.08 ± 0.014
UCCUGGAACAGCUAGCAUAGAAUUUAGUUA | 0.209 ± 0.02 | 0.0115 ± 0.0043
UCCUGGAUCAGCUUGCAUAGUAUUUUAGUUA | 0.979 ± 0.05 | 0.0222 ± 0.0046
UCGACCUACAGCUUGCAUAGUUAAUAGUUA | 0.122 ± 0.019 | 0.00697 ± 0.0029
UCCUGCAACAGCUUGCAUUGUAUUUAGUUA | 0.964 ± 0.068 | 0.0397 ± 0.01
UCCUGGACCAGCUUGCAUAGUAUUUAGUUA | 0.915 ± 0.048 | 0.0367 ± 0.0074
AGCACCUACAGCUUGCAUAGUAUUUAGUAA | 0.974 ± 0.12 | 0.197 ± 0.062
UCCUGGAUCAGCUUGCAUAGUAUUUAGUUU [g2:g22:cont:t1U] | 1.54 ± 0.089 | 0.0667 ± 0.016
ACGACCUACAGCUUGGAUAGUAUUUAGUUA | 1.68 ± 0.067 | 0.0728 ± 0.011
